S1P2 antag – blocks the human S1P2 receptor. O95136. cell-based S1P2 antagonist assay, inhibition at 5 uM. inhibition, % at 5 µM. 97,000 tested, 0.21% active; in the data active means inhibition above about 45%;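 further: CRE beta-lactamase reporter cells expressing human S1P2 stimulated with S1P; 0% = agonist at EC80 alone and 100% = agonist plus reference antagonist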
S1P2 agonist – agonists of human S1P2 receptor | O95136 | S1P2-expressing cell line, agonist reporter read-out | activation, % at 4.5 µM | 97,000 tested, 0.46% active; in the data active means activation above about 16%;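 further: 0% = vehicle low control and 100% = maximal reference agonist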
Phagocytosis inh – blocks phagocytosis by macrophages | AID 1029 | inhibition, % at 5 µM | 110,000 tested, 0.07% active | J774A.1 macrophage IgG-bead phagocytosis, imaging;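 active means inhibition above the mean of the plate negative controls plus 5 SD, cut at about 13% in these data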;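 further: phagocytic index as fraction of beads internalized from green versus red external bead signal; plate controls were DMSO negative control for no effect and cytochalasin-D positive control for full effect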
GALR2 ag – GALR2 (human) receptor agonism; O43603; 140,000 tested, 0.48% active; activation, % (concentration not given with the values); GALR2-expressing cells, agonist activation read-out; in the data active means activation above about 5%, passing the limit was not always enough;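 further: 0% = vehicle buffer wells and 100% = reference agonist at full effect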
Target sequence (O43603 whole entry, looked up): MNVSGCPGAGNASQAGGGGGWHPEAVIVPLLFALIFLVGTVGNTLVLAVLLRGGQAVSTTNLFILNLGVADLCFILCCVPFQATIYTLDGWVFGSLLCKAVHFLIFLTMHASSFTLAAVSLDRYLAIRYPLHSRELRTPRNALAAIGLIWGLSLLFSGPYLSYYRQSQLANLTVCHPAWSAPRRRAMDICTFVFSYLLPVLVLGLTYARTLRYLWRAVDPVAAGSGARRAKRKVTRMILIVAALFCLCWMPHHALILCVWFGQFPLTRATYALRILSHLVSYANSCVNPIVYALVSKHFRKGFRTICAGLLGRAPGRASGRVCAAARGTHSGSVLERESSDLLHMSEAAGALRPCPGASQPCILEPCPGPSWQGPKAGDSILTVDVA
GALR2 blocker – blocks the human galanin receptor 2; O43603; GALR2-expressing cells, antagonist mode; inhibition, % at 4 µM; 140,000 tested, 0.39% active; AID 828;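 further: cells stimulated with galanin 1-16 at roughly its EC80; 0% = agonist challenge control and 100% = basal control without agonist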
GALR2 ag confirm – confirmation of human galanin receptor 2 (GALR2) agonists; shares compounds with GALR2 ag; GALR2-expressing cells, agonist activation; activation, % at 5.6 µM; 460 tested, 10% active; in the data active means activation above about 8.4%;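 further: 0% = buffer-only vehicle wells and 100% = full reference agonist response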
BLA act counter – activates beta-lactamase reporter in GALR2 agonist counterscreen; shares compounds with GALR2 ag; CHO NFAT-bla reporter, beta-lactamase FRET activation; activation, % at 5.6 µM; 460 tested, 10% active;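 active means activation above the screen-wide mean activation plus 3 SD, cut at about 8% in these data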;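 further: 0% = DMSO with PBS wells and 100% = thapsigargin positive control wells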
GALR2 blk conf – confirmation of human galanin receptor 2 (GALR2) antagonists. shares compounds with GALR2 blocker. GALR2-expressing cells, antagonist mode, inhibition. inhibition, % at 4 µM. 480 tested, 60% active. AID 866;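 further: cells stimulated with galanin at about its EC80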
BLA inh counter – beta-lactamase inhibition, GALR2 counterscreen; AID 867; inhibition, % at 4.2 µM; CHO NFAT-BLA reporter, beta-lactamase FRET, thapsigargin-stimulated; 480 tested, 36% active; shares compounds with GALR2 blocker;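 active means inhibition above the mean inhibition across tested compounds plus 3 SD, cut at about 27% in these data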;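 further: 0% = 500 nM thapsigargin stimulated wells and 100% = unstimulated BSA only wells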
* hit, by the source's call; . = no result shown; ! = not confirmed by another sample. Sampled rows, rich in hits. Any-hit rate of the full collection: about 1.3%. Unless noted, no stated cut-off is given here; in the data, active means inhibition above about 27%; inactive means the rest.

SMILES	S1P2 antag	S1P2 agonist	Phagocytosis inh	GALR2 ag	GALR2 blocker	others
CCOP(=O)(OCC)C(NC(C)=O)C(Cl)(Cl)Cl (centres undefined)	-12.0	-6.8	.	-3.0	-1.8
CCN(CC)P(=O)(NC(=O)C(Cl)(Cl)Cl)N(CC)CC.[Cl-].[Cl-].[Cl-].[Nd+3]	4.8	-10.5	-0.5	-2.0	8.3
CN1CCN(c2nc3ccccc3c(=O)n2-c2ccccc2)CC1	.	.	-1.6	0.1	12.0
CN1C2CCC1/C(=C/c1ccccn1)C(=O)/C2=C\c1ccccn1	.	.	11.4	-2.9	101.9*	GALR2 blk conf=102.4*;BLA inh counter=104.5*
C=CCN1C(=O)NC(=O)/C(=C/c2cccn2C)C1=O	-0.5	-3.2	.	-0.7	10.2
COc1ccc(C[C@@H]2c3cc(O)c(OC)cc3CCN2C)cc1O	.	.	.	-1.1	1.8
CCCCn1c(N)c(C(=O)NCCN2CCOCC2)c2nc3ccccc3nc21	-17.4	2.2	0.4	3.4	-4.2
CCC(C)NC(=O)c1c(N)n(Cc2ccc3c(c2)OCO3)c2nc3ccccc3nc12 (centres undefined)	-169.3	140.0*	1.0	84.3*	-11.6
CN(Cc1ccccc1)Cc1ccccc1OC(=O)N(C)C	-4.4	-6.9	0.3	-2.0	0.7
CCCCCc1nc2ccccc2c(=O)n1-c1ccccc1[N+](=O)[O-]	.	.	.	-0.9	-15.4
CCCCSP1(=S)NCCCO1 (centres undefined)	13.1	-0.8	-0.8	-1.4	-1.9
CCC(C)NC(=O)c1c(N)n(CC2CCCO2)c2nc3ccccc3nc12 (centres undefined)	.	.	-0.5	3.3	3.9
Nc1c(C(=O)NCCc2ccccc2)c2nc3ccccc3nc2n1CCN1CCOCC1	-27.9	31.3*	-0.2	25.3*	-12.5
COC(=O)C1=CO[C@@H](C)[C@@H]2CN3CC[C@@]4(C(=O)Nc5ccccc54)[C@@H]3C[C@H]12	.	.	.	-0.5	-10.5
C=CCn1c(O)c(C(CC)=NCCc2ccccc2)c(=O)[nH]c1=O	-6.4	-2.6	-0.2	11.8*	-13.2	GALR2 ag confirm=0.4;BLA act counter=1.0
Cc1cccc(N2CCc3c2nc2ccccc2c3N)c1	24.3	-7.5	-0.4	-2.9	30.8*!	GALR2 blk conf=35.5*;BLA inh counter=10.6
CC(=NCc1ccco1)c1c(O)n(-c2ccccc2)c(=O)[nH]c1=O	8.8	-11.0	0.2	-1.7	6.0
CC(C)COc1ccc(C2(C#N)CC[N+](C)(C)CC2)cc1	10.7	-2.5	.	-1.9	5.9
O=c1cc(C(F)(F)F)c2cc3c4c(c2o1)CCCN4CCC3	36.5	-3.9	1.5	8.8	36.1*	GALR2 ag confirm=1.8;BLA act counter=-1.4;GALR2 blk conf=32.1*;BLA inh counter=43.7*
Cc1cc(Cl)ccc1OCCCC(=O)NCc1cccs1	.	.	.	-2.6	3.7
CC(NC1CCCCC1)C(O)C12CC3CC(CC(C3)C1)C2 (centres undefined)	-10.7	-3.9	1.2	19.4*	5.6	GALR2 ag confirm=-0.2;BLA act counter=-1.5
CC(C)CCNC(=O)c1c(N)n(CC2CCCO2)c2nc3ccccc3nc12 (centres undefined)	-61.7	40.0*	0.3	31.6*	-11.0
Cn1cccc1/C=C1/C(=O)NC(=O)N(Cc2ccccc2)C1=O	.	.	11.1	-0.3	28.6*	GALR2 blk conf=36.1*;BLA inh counter=65.5*
CN[C@H]1C[C@H]2O[C@@](C)([C@H]1OC)n1c3ccccc3c3c4c(c5c6ccccc6n2c5c31)C(=O)NC4	.	.	.	-3.7	104.1*	GALR2 blk conf=104.9*;BLA inh counter=108.5*
CCCCCc1nc2c(c(=O)c3ccccc3n2C)c(=O)n1C1CCCCCC1	.	.	-7.8	7.3*	-1.6
SMILES	S1P2 antag	S1P2 agonist	Phagocytosis inh	GALR2 ag	GALR2 blocker	others
Cc1c2ccncc2c(C)c2c1[nH]c1ccccc12	.	.	.	11.9*	0.9	GALR2 ag confirm=12.6*;BLA act counter=3.5
COc1cc2c3cc1Oc1cc(ccc1O)C[C@@H]1c4c(cc(OC)c(O)c4Oc4ccc(cc4)C[C@H]3N(C)CC2)CCN1C	.	.	.	9.6*	-1.4	GALR2 ag confirm=12.2*;BLA act counter=1.1
COc1ccc(-n2c(O)c(C(C)=NC3CC3)c(=O)[nH]c2=O)cc1	22.1	-1.7	-0.1	-1.0	8.5
C=CCNC(=O)c1c(N)n(Cc2ccco2)c2nc3ccccc3nc12	-14.6	17.8*	-0.5	6.4*	-19.4
CCC(C)NC(=O)c1c(N)n(CCCOC)c2nc3ccccc3nc12 (centres undefined)	-69.0	24.7*	-0.6	15.8*	-9.5
COc1ccc(CCNC(=O)c2c(N)n(CCN3CCOCC3)c3nc4ccccc4nc23)cc1	-23.6	26.9*	-0.3	7.2	-6.0
COC(=O)C[C@]1(C(=O)OC)CN(C#N)N(c2ccc(Cl)cc2)C12c1ccccc1-c1ccccc12	35.5	-7.1	.	-3.2	40.2*	GALR2 blk conf=43.7*;BLA inh counter=31.8*
COCCNP(=O)(c1ccccc1)c1nc2ccccc2s1 (centres undefined)	22.9	0.7	-0.3	11.7*	-7.4	GALR2 ag confirm=-0.8;BLA act counter=-0.3
O=c1cccc2n1CC1CC2CN(c2ncnc3c2cnn3-c2ccccc2)C1 (centres undefined)	.	.	-0.3	-1.1	10.2
CC(C)CCCn1c(O)c(/C=C2/C=CC=N2)c(=O)[nH]c1=O	.	.	-1.5	-2.7	13.4
COP(=O)(OC)C1(O)C(=O)Nc2ccc(Br)cc21 (centres undefined)	.	.	-6.0	-3.7	17.4

Compound activity deposited in PubChem BioAssay by several laboratories.
